This is an account of results in PubChem BioAssay (Tox21).

Unmarked numbers belong to inactive results. Results filed as inconclusive are left out. Activity calls are given as the source filed them. Unless noted, calls follow the shape of the full dose curve.

Assay [1] can be described thus: Nuclear factor erythroid 2-related factor 2/antioxidant responsive element (Nrf2/ARE) small molecule agonists: qHTS cell viability counter screen in human keratinocytes (AID 1919968; active = well fitted curve in the direction sought with a large enough effect in the repeat runs; an effect the other way counts as inactive or inconclusive; also: nearly all actives have a fitted effect of over 55% in size; also: potency is read from the fitted curve at half-maximal effect). Summed up:
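Stably transfected HaCaT (KeratinoSens), 1,500/well. Test agents in DMSO were applied for 23 h, 37 C/5% CO2. CellTiter-Fluor was incubated 1 h before the fluorescence read.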
On the technique in general: qHTS replaces the single test concentration by a dilution series.

Assay [2] in a line: Nuclear factor erythroid 2-related factor 2/antioxidant responsive element (Nrf2/ARE) small molecule agonists: luciferase reporter gene qHTS assay in human keratinocytes (AID 1919969). Also: nearly all actives have a fitted effect of over 35% in size. Also: potency is read from the fitted curve at half-maximal effect. A general note: Reporter assays use an easily measured gene product as a stand-in for the process of interest.
Assay [3] has as its target KiSS-1 receptor (Homo sapiens) (UniProt Q969F8). The experiment in a line: Human kisspeptin (KISS1R) small molecule agonists, calcium flux assay in KISS1R-HEK293 cells (AID 1920064; active = well fitted curve in the direction sought with a large enough effect in the repeat runs; an effect the other way counts as inactive or inconclusive). Summed up: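 After overnight (18 h) culture at 37 C/5% CO2, human KISS1R-HEK293 cells received calcium dye for 1 h, then test compound; emission at 540 nm (excitation 480 nm) was tracked for 3 min.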
In general terms: A change in cytosolic calcium serves as a functional read-out for many receptors and channels.

Assay [4] in a line: G protein-coupled receptor (GPCR) small molecule agonists, calcium flux assay: HEK293 wild type cell line counter screen (AID 1920065). Summed up:
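Following 18 h incubation at 37 C/5% CO2, plates got calcium dye for 1 h; compounds, ATP or DMSO were then pinned in and fluorescence followed kinetically (480/540 nm).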

Assay [5] in a line: p53 small molecule agonists, cell-based qHTS assay with rat liver microsomes (AID 1963578). Summed up: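 Agonist mode in p53RE-bla reporter cells, with compounds co-incubated 16 h at 37 C alongside 0.5 mg/mL rat liver microsomes and 0.5 mg/mL NADPH (final), followed by a 2 h LiveBLAzer detection step.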
A short description of assay [6]: p53 small molecule agonists, cell-based qHTS assay with human liver microsomes: qHTS cell viability counter screen (AID 1963579). Also: nearly all actives have a fitted effect of over 45% in size. In short, it runs like this: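 Metabolically activated exposure: compounds, human liver microsomes and NADPH (0.5 mg/mL final apiece) were added to p53RE-bla cells seeded 5 h earlier, left 16 h at 37 C, and then assessed for viability by CellTiter-Glo luminescence.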

Assay [7] is described as follows: p53 small molecule agonists, cell-based qHTS assay with rat liver microsomes: qHTS cell viability counter screen (AID 1963580). Also: nearly all actives have a fitted effect of over 45% in size. Also: potency is read from the fitted curve at half-maximal effect. Summed up: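 Rat liver microsome (0.5 mg/mL final) and NADPH (0.5 mg/mL final) co-incubation with compounds for 16 h at 37 C on HCT-116 p53RE-bla cells; cytotoxicity taken from intracellular ATP luminescence.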
The nature of assay [8]: p53 small molecule agonists, cell-based qHTS assay (AID 1963582; active = well fitted activation curve with a large enough effect in the signal ratio in the repeat runs, not every such curve was filed as active; the % refers to the signal ratio; also: potency is read from the fitted curve at half-maximal effect). Summed up: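 Measured: fluorescence from cleaved LiveBLAzer substrate. System: p53RE-bla cells, 16 h compound treatment at 37 C, 2 h substrate step at room temperature.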
Assay [9] deals with Muscarinic acetylcholine receptor M1 (Homo sapiens) (UniProt P11229). As to the kind of experiment: Cholinergic receptor muscarinic 1 (CHRM1) small molecule agonists, cell-based qHTS assay (AID 1963589). Also: nearly all actives have a fitted effect of over 35% in size. In short, it runs like this:
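Kinetic fluorescence (1 s intervals) of calcium-sensitive dye in human M1 CHO cells after compound addition; cells pre-incubated 18 h at 37 C/5% CO2 and dye-loaded 1 h.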

Assay [10] can be described thus: cAMP Responsive Elements (CRE) small molecule agonists, cell-based qHTS assay (AID 1963590). In short, it runs like this:
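Test agents in DMSO were incubated 3 h at 37 C/5% CO2 with CRE-bla HEK 293T cells seeded 18 h earlier; LiveBLAzer B/G FRET substrate was added and read after 2 h at room temperature.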

Assay [11] concerns the target Beta-2 adrenergic receptor (Homo sapiens) (UniProt P07550). As to the kind of experiment: Adrenergic beta2 receptor (ADRB2) small molecule antagonists, cell-based qHTS assay (AID 1963592). Also: nearly all actives have a fitted effect of over 50% in size. Also: potency is read from the fitted curve at half-maximal effect. In short, it runs like this:
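Assay format: CHO-ADRB2 cells, 18-20hr seeding at 37C/5% CO2, then compound plus 1nM isoproterenol agonist mix for 0.5hr RT. Homogeneous time-resolved fluorescence cAMP detection after 1hr, expressed as 665/615 nm ratio.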

The target of assay [12] is D(2) dopamine receptor (Homo sapiens) (UniProt P14416). The experiment in a line: Dopamine D2 receptor (DRD2) small molecule agonists, cell-based qHTS assay (AID 1963594). Also: nearly all actives have a fitted effect of over 35% in size. Summed up:
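cAMP accumulation in DRD2-HEK293 cells measured by HTRF after 1 h detection; compounds added 10 min before NKH477 (200nM […]) forskolin-analogue stimulation, 30 min at room temperature, with Ro20-1724 present at 0.1 mM final.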

For assay [13] the target is unchanged. As to the kind of experiment: Dopamine D2 receptor (DRD2) small molecule antagonists, cell-based qHTS assay (AID 1963595; active = well fitted inhibition curve with a large enough effect in the signal ratio in the repeat runs, with a control signal flat; the % refers to the signal ratio). Summed up: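 HEK293 cells stably expressing DRD2, preincubated with 0.1 mM Ro20-1724 and compounds 10 min, were stimulated with 200 nM NKH477 plus 12 nM quinpirole for 30 min at room temperature; cAMP measured by HTRF (665/620 nm).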
The target in assay [14] is Gonadotropin-releasing hormone receptor (Homo sapiens) (UniProt P30968). As to the kind of experiment: Human gonadotropin-releasing hormone receptor (GnRHR) small molecule agonists, calcium flux assay in GnRHR-HEK293 cells (AID 1920063). Also: nearly all actives have a fitted effect of over 35% in size. Also: potency is read from the fitted curve at half-maximal effect. Summed up:
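Stable human GnRHR HEK293 line. 18 h plating, then calcium dye for 1 h at 37 C. Agonist-mode compound addition from DMSO stocks; fluorescence monitored 3 min.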

For assay [15], the target named is 5-hydroxytryptamine receptor 2A (Homo sapiens) (UniProt P28223). As to the kind of experiment: 5-hydroxytryptamine receptor 2A (HTR2A) small molecule agonists, cell-based qHTS assay (AID 1963587). Also: nearly all actives have a fitted effect of over 30% in size. Also: potency is read from the fitted curve at half-maximal effect. Summed up:
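Kinetic calcium-flux fluorescence (2 min, 1 sec intervals) after compound addition in agonist mode. HTR2A-CHO cells were cultured 18 h, then dye-loaded 1 h at 37 C.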

In assay [16] the target is Muscarinic acetylcholine receptor M1 (Homo sapiens) (UniProt P11229). As to the kind of experiment: Cholinergic receptor muscarinic 1 (CHRM1) small molecule antagonists, cell-based qHTS assay (AID 1963588). Also: nearly all actives have a fitted effect of over 40% in size. In short, it runs like this: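 Compounds were tested at 15 concentrations in three independent runs. Dye-loaded CHRM1-CHO cells were exposed 5 min at room temperature before stimulation by acetylcholine added at 50nM. Intracellular calcium was read kinetically on FDSS for 3 min.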

Assay [17] can be described thus: cAMP Responsive Elements (CRE) small molecule antagonists, cell-based qHTS assay (AID 1963591; active = well fitted inhibition curve with a large enough effect in the signal ratio in the repeat runs, not every such curve was filed as active; the % refers to the signal ratio). In short, it runs like this:
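Reporter line CRE-bla HEK 293T in dialyzed-FBS DMEM; cells preincubated 18 h, treated 3 h with compound plus NKH477 (0.25 uM final); LiveBLAzer FRET, 2 h RT.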

The target of assay [18] is Beta-2 adrenergic receptor (Homo sapiens) (UniProt P07550). The experiment in a line: Adrenergic beta2 receptor (ADRB2) small molecule agonists, cell-based qHTS assay (AID 1963593).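 Also: CHO cells stably overexpressing human ADRB2.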 Summed up: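 CHO cells stably over-expressing ADRB2 were plated overnight at 37C, then dosed with compounds plus a stimulation mix containing 100uM IBMX and 25uM Ro-20-1724 for 0.5hr at room temperature. cAMP was measured by HTRF competition, 1hr.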

The nature of assay [19]: p53 small molecule agonists, cell-based qHTS assay: qHTS cell viability counter screen (AID 1963581). Also: nearly all actives have a fitted effect of over 45% in size. In short, it runs like this: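 qHTS counter screen: 16 h compound exposure at 37 C of p53RE-bla HCT-116 cells (4,000 per well, seeded 5 h prior), cell viability by ATP luminescence.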
Assay [20] deals with 5-hydroxytryptamine receptor 2A (Homo sapiens) (UniProt P28223). As to the kind of experiment: 5-hydroxytryptamine receptor 2A (HTR2A) small molecule antagonists, cell-based qHTS assay (AID 1963586). Also: nearly all actives have a fitted effect of over 45% in size. In short, it runs like this: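 CHO cells stably expressing human HTR2A were plated for 18 h at 37 C, then loaded with calcium dye for 1 h. Compounds were preincubated 5 min at room temperature before DOI (4 nM solution) was added. Kinetic fluorescence was read for 3 min.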
Sequence of 5-hydroxytryptamine receptor 2A (Homo sapiens) (P28223 whole entry, looked up): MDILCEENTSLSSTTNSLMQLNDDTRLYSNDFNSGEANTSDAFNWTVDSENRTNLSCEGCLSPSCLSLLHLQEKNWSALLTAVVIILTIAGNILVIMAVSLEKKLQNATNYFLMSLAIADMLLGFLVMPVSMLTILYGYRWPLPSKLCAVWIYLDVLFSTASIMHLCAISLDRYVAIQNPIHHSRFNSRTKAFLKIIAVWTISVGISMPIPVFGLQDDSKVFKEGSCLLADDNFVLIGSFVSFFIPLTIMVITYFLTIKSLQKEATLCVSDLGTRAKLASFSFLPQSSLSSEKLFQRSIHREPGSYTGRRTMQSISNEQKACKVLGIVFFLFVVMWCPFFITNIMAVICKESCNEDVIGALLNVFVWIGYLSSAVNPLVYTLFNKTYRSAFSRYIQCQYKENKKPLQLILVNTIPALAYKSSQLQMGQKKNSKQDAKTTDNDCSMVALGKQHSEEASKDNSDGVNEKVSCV

Sequence of KiSS-1 receptor (Homo sapiens) (Q969F8 whole entry, looked up): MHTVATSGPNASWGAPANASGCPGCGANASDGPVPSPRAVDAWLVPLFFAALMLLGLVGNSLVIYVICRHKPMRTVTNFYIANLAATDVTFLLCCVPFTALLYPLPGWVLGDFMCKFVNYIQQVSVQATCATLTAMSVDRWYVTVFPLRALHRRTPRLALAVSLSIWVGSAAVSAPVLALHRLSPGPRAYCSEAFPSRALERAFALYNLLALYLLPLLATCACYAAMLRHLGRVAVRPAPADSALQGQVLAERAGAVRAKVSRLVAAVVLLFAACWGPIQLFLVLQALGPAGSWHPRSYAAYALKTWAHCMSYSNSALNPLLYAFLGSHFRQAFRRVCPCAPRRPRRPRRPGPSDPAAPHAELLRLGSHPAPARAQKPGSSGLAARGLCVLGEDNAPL
Sequence of D(2) dopamine receptor (Homo sapiens) (P14416 whole entry, looked up): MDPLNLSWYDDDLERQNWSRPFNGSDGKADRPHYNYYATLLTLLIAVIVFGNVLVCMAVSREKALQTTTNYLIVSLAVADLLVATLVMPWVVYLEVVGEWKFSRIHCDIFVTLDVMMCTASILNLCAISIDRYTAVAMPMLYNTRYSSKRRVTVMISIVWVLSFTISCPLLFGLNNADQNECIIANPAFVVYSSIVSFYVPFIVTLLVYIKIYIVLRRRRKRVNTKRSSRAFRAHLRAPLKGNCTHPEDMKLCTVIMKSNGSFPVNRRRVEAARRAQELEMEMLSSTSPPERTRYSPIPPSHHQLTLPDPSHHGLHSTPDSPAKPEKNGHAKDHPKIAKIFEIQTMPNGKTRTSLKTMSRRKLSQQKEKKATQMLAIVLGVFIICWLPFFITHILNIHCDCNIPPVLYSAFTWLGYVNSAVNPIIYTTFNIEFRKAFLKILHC
Sequence of Beta-2 adrenergic receptor (Homo sapiens) (P07550 whole entry, looked up): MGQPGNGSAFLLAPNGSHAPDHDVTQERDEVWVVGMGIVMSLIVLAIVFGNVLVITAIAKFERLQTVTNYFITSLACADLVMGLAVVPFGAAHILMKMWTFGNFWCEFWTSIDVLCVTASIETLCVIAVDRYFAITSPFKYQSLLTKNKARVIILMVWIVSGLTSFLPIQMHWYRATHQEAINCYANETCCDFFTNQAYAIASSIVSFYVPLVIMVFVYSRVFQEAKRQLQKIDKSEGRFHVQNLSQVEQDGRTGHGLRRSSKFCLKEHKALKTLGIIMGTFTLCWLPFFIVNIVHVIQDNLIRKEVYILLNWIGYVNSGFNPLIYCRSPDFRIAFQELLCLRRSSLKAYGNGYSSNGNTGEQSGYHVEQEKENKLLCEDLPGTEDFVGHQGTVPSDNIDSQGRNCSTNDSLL
Sequence of Muscarinic acetylcholine receptor M1 (Homo sapiens) (P11229 whole entry, looked up): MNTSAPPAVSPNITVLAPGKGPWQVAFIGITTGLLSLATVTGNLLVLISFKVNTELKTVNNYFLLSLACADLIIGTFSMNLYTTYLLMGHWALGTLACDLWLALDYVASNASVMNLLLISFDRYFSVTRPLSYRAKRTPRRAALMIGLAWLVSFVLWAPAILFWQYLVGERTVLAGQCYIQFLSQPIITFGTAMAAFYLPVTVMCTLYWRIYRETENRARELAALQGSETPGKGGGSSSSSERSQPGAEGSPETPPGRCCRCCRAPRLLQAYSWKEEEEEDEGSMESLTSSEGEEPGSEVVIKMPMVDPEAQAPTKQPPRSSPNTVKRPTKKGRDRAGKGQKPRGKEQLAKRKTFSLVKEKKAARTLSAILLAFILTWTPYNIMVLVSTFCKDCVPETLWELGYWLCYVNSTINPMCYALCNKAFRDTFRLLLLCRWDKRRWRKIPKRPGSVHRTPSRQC
Sequence of Gonadotropin-releasing hormone receptor (Homo sapiens) (P30968 whole entry, looked up): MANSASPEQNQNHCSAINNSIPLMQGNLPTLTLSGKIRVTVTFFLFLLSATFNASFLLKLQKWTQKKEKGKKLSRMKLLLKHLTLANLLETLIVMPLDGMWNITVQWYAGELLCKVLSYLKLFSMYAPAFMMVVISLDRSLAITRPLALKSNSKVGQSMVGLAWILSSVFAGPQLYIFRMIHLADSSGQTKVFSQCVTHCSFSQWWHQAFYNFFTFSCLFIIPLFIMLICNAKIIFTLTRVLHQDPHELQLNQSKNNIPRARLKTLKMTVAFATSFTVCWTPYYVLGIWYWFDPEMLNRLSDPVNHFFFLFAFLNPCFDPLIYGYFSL

Turning to `CC(Cc1cccc(C(F)(F)F)c1)NCCOC(=O)c1ccccc1` (stereo not given), the Potency result in [1], in assay [2], in assay [3], in [4], in assay [5] and in assay [6] was “inactive” each time. Further, the Potency entry in assay [7], in [8], in assay [9], in [10], in assay [12] and in [13] was “inactive” throughout. In addition, the Potency in [11] was 29.8 µM (active).
On to `NNC(=O)CCCCC(=O)NN`, for which the Potency result in [1], in assay [2], in assay [14], in assay [6], in assay [7] and in assay [15] was “inactive” each time. Also, the Potency entry in assay [16], in [9], in assay [10], in assay [17], in assay [11] and in [18] was “inactive” each time. Also, the Potency entry in assay [12] and in assay [13] was “inactive” each time.
For `CC(=O)NCCCS(=O)(=O)O`, the Potency result in assay [1], in assay [2], in [5], in [7], in assay [19] and in assay [8] was “inactive” in each case. The Potency entry in [20], in [16], in assay [10], in assay [17], in [11] and in assay [12] was “inactive” in each case. In addition, in assay [13], the Potency result was “inactive”. Further, the Potency in assay [14] was 15 µM (active); in assay [15], 18.9 µM (active).
As for `COc1cccc2c1C(=O)c1c(O)c3c(c(O)c1C2=O)C[C@@](O)(C(=O)CO)C[C@@H]3O[C@H]1C[C@H](N)[C@H](O[C@@H]2CCCCO2)[C@H](C)O1`, the Potency was 9.44 µM (active) in [1]; 2.66 µM (active) in [2]; 3.97 µM (active) in assay [7]; 1.78 µM (active) in assay [8]; 10.7 µM (active) in assay [15]. Besides, the Potency entry in [3], in [4], in [5], in [6], in [16] and in [9] was “inactive” throughout. The Potency entry in [10] and in assay [11] was “inactive” throughout.
In the case of `CCCC(=O)OCCc1ccccc1`, the Potency result in assay [1], in assay [2], in [3], in assay [4], in [5] and in assay [6] was “inactive” each time. The Potency entry in assay [7], in assay [8], in assay [20], in assay [10], in assay [17] and in [11] was “inactive” each time. The Potency entry in assay [12] and in assay [13] was “inactive” in each case.
As for `O=C1NC(=O)c2cc([N+](=O)[O-])ccc21`, the Potency entry in [1], in assay [2], in [3], in assay [4], in [5] and in assay [7] was “inactive” in each case. Also, the Potency result in [19], in assay [20], in assay [16], in [9], in assay [10] and in assay [17] was “inactive” throughout. The Potency result in assay [11], in assay [12] and in assay [13] was “inactive” each time. Besides, in assay [15], the Potency was 55.4 µM (active).
